Most compounds without a hit are left out; they make up all but 7% or so of the library.
DRD3 agonist: D3 dopamine receptor (human) agonism. D3R DiscoveRx beta-arrestin cells, luminescence, 90 min. max activation, %. hit rate 0.58% among 410,000; in the data active means max activation above about 30%
Target sequence (P35462 whole entry, looked up): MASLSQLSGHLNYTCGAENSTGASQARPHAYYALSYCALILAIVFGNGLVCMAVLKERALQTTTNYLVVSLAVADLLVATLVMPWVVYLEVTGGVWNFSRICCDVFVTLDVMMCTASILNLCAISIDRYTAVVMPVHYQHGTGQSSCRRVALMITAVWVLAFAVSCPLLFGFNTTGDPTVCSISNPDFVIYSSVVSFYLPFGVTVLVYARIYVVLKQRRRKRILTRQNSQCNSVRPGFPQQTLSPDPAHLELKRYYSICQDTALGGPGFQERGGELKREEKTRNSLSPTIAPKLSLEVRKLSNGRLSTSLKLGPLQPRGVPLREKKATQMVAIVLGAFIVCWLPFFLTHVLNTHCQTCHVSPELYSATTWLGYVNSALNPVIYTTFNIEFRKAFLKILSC
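Agonist-mode cell screen: cells plated at 1500/well and incubated overnight at 37 °C, then exposed to library compounds for 90 min at 37 °C. Detection reagent was added for 30–60 min at room temperature, and luminescence was read.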
D3 antag: blocks the human D3 dopamine receptor; max response, negative = inhibition, %; P35462; D3R cells, DiscoveRx beta-arrestin luminescence, antagonist mode; hits give low values; hit rate 2.5% among 360,000; in the data active means max response below about -50%; inconclusive means no clear call, values can overlap the other calls
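Cells expressing the human receptor were seeded at 1500 cells/well, incubated overnight at 37 degrees C in 5% CO2, then exposed to library compounds with dopamine controls for 90 minutes at 37 degrees C before luminescent detection.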
S2 tox: reduces viability in counter-screen for ATXN expression inhibitors | S2 cells (HEK-293 line with an ATXN2-luciferase reporter) viability, CellTiter-Fluor protease fluorescence, 24 h | Potency, µM (series often up to 56.7 µM), actives largely listed as cytotoxic | hit rate 0.49% among 400,000 | AID 651635; further: nearly all actives have a fitted effect of over 40% in size
ATXN2 expr inh: reduces ATXN2 reporter expression in HEK-293 cells; HEK-293 ATXN2-luciferase reporter, luminescence, 24 h; hit rate 0.72% among 360,000; Potency, µM (doses to about 57 µM), usual class: inhibitors; further: nearly all actives have a fitted effect of over 55% in size
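qHTS (up to 57 uM final) was run with 24 h compound exposure of reporter cells at 37 °C. Each well was multiplexed: SteadyGlo luminescence measured ATXN2-luciferase expression after a fluorogenic Gly-Phe-AFC viability readout (25 uM final).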
IL-1B inflam inh: blocks inflammasome-driven IL-1 beta release; THP-1 LPS/ATP IL-1B secretion, AlphaLISA, 16 h; hits give low values; activity change, % at 57.5 µM; hit rate 4.7% among 360,000; AID 743279; in the data active means activity change below about -50%; inconclusive means mostly about -30% to -49%
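THP-1 cells pretreated 1 hr with compounds (up to 57.5 uM final), then stimulated with LPS (250 ng/mL final) plus ATP (1.25 mM final); secreted IL-1B measured by AlphaLISA after 16 hr, decreased signal indicating inhibition.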
a7 integrin act: activators of alpha7 integrin expression for muscular dystrophy | hit rate 0.064% among 350,000 | Potency, µM (highest dose often 38.3 µM), usual class: activators | AID 624291 | alpha7betagal myoblasts, beta-gal FDG fluorescence, 48 h; further: nearly all actives have a fitted effect of over 60% in size
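alpha7betagal+/- myoblasts (passage 13, 250/well) treated 48 h at 37C with compounds at 1:260 dilution of DMSO stock. Lysed, then beta-galactosidase activity read as FDG fluorescence (ex 480/em 540) after 30 min, with pre-read for autofluorescence.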
Large screens that a line does not name were inactive; ! = not confirmed by another sample. Unless noted, the call rests on the fitted dose curve; in most records, active means well fitted curve in the direction sought with a large enough effect; inconclusive means small, poorly fitted or top-dose-only effect, or another doubt; inactive means no such curve, though single readings can be large; an effect the other way counts as inactive or inconclusive.

c1ccc(CCNc2ccnc3cc4ccccc4cc23)cc1	ATXN2 expr inh inconclusive, IL-1B inflam inh -101.8 (no result: S2 tox)
COc1ccc(NC(=O)c2ccc3[nH]c(C)c(C)c3c2)c(OC)c1	D3 antag -53
Cn1c(CC(=O)Nc2ccccc2F)nnc1SCC(=O)Nc1nncs1	none
CCn1nccc1NC(=O)c1csc([C@@H]2O[C@H](CO)[C@H](O)[C@H](O)[C@H]2O)n1	DRD3 agonist 37.0, D3 antag inconclusive (no result: a7 integrin act)
O=[N+]([O-])c1ccccc1C=NNC(=S)NN=Cc1ccccc1[N+](=O)[O-]	D3 antag -58
Cc1cc(C(=O)NC2CCCCC2)c(C)n1-c1ccc(F)cc1	S2 tox inconclusive, IL-1B inflam inh -82.9
COc1cccc(C#CC2=CC(=O)C[C@H](c3ccc(F)cc3)C2)c1	S2 tox inconclusive, ATXN2 expr inh inconclusive, IL-1B inflam inh -93
O=[N+]([O-])c1c(Nc2ccccn2)cc(Cl)c2nonc12	D3 antag -86, S2 tox inconclusive, ATXN2 expr inh 28µM, IL-1B inflam inh -101
COc1cccc(/C=C/C(=O)Nc2ccc3c(c2)OCCO3)c1OC	IL-1B inflam inh -78
Cc1[nH]c(-c2ccc(F)cc2)cc1C(=O)N1CCN(c2cccc(Cl)c2)CC1	D3 antag inconclusive, S2 tox inconclusive, ATXN2 expr inh inconclusive, IL-1B inflam inh -87.3
OC(CNC1Cc2ccccc2C1)COc1ccc(F)cc1 (centres undefined)	D3 antag -64, IL-1B inflam inh inconclusive
CCOCCc1nnc(NC(=O)Cc2c(F)cccc2Cl)s1	DRD3 agonist 34.7
c1ccc(-c2cc(-c3nc4ccccc4[nH]3)c3ccccc3n2)cc1	S2 tox inconclusive, IL-1B inflam inh -67, a7 integrin act inconclusive
CCOC(=O)c1cnc(-c2ccccc2)nc1N1CCOCC1	none
O=C(Nc1ccccc1Oc1ccccc1)[C@@H]1O[C@H](CO)[C@H](O)[C@H](O)[C@H]1O	D3 antag -162 (no result: a7 integrin act)
Oc1c(C(c2ccco2)N2CCN(C(c3ccccc3)c3ccccc3)CC2)sc2ncnn12 (centres undefined)	S2 tox inconclusive, IL-1B inflam inh -64
Cn1cc(C(=O)CCl)c2ccccc21	IL-1B inflam inh -100 (no result: S2 tox, ATXN2 expr inh)
COc1ccc(CCNC(=O)c2c([S-])n(-c3ccc(C)cc3)c3cccc[n+]23)cc1	S2 tox inconclusive, IL-1B inflam inh -52
CN1CCN(c2ccc(NC(=O)c3ccc(Br)o3)cc2)CC1	none
CCOc1c(S(=O)(=O)NC2CC(C)(C)NC(C)(C)C2)ccc(Cl)c1Cl	IL-1B inflam inh inconclusive
COc1ccccc1NS(=O)(=O)c1cc(C(=O)NCC(c2ccco2)N(C)C)ccc1C (centres undefined)	D3 antag inconclusive
CCN(c1ccc(OC)cc1)S(=O)(=O)N1CCCC(C(=O)NCc2ccccc2Br)C1 (centres undefined)	none
O=C1/C(=C\c2ccco2)SC(=S)N1Cc1ccccc1	D3 antag inconclusive
CCOC(=O)c1cnc(-c2ccccc2)nc1Oc1ccc(Cl)c(Cl)c1	none
CCOC(=O)c1c(NC(=O)CC)sc(C(=O)NC2CCCC2)c1C	none
Oc1ccc(C[C@@H]2CNCCN2CCCCC2CCCCC2)cc1	S2 tox inconclusive, ATXN2 expr inh inconclusive, IL-1B inflam inh inconclusive
Cc1cc(NCc2ccccn2)nc2ccccc12	none
COC(=O)c1c(-c2ccccc2OC)sc2ccccc12	none
CCCCCc1cc(=O)oc2c(C(CCN3CCN(c4ccccc4)CC3)c3ccc(N(C)C)cc3)c(OC)cc(OC)c12 (centres undefined)	D3 antag -52, S2 tox inconclusive
CC1=C(C(=O)OC2CCCCC2)C(c2ccc(C)o2)C2=C(CCCC2=O)N1 (centres undefined)	D3 antag -50.3
CCOC(=O)c1c(C)oc2cc(Cl)c(O)c(CN(C)C)c12	none
Cc1cccc(C)c1-c1ccc(CN2C(CC(C)C)C(=O)N(Cc3cn(CC4CCCCC4)nn3)CCS2(=O)=O)cc1 (centres undefined)	S2 tox 35.5µM, ATXN2 expr inh inconclusive
CCOC(=O)c1c(-c2cccs2)csc1NC(=O)CC(C)C	none
COc1ccc2nc3sc(C(=O)NCCc4ccc(Cl)cc4)cc3cc2c1	none (no result: D3 antag, IL-1B inflam inh, a7 integrin act)
O=C(CCS(=O)(=O)c1ccc(Cl)cc1)NCCC1=CCCCC1	none
CCOC(=O)C1=C(C)NC(C)=C(C(=O)OCC)C1/C=C/c1ccccc1	IL-1B inflam inh -55.1, a7 integrin act inconclusive
Cc1cc(C)cc(OCC(=O)OC(C)C(=O)Nc2ccc(Cl)cn2)c1 (centres undefined)	S2 tox inconclusive
CCOC(=O)c1ccc(/C=C2/C=C(c3ccccc3)N(c3ccc(Cl)c(C(=O)O)c3)C2=O)cc1	D3 antag inconclusive, S2 tox inconclusive, ATXN2 expr inh 10.6µM, IL-1B inflam inh -84.4
CCN1CCS/C1=C/C=C/C1=[N+](CC)CCS1	ATXN2 expr inh inconclusive
Cc1sc2nnn(CC(=O)N3CCN(C(=O)c4ccco4)CC3)c(=O)c2c1C	none
CC1CCCN(Cc2c(O)ccc3c(=O)c(-c4nc5ccccc5s4)c(N)oc23)C1 (centres undefined)	IL-1B inflam inh -116
Cc1ccc2c(c1)C(c1ccc(F)cc1)N(C(=O)c1cc3ccccc3oc1=O)CC(=O)N2 (centres undefined)	none
CC(C)CC(=O)/C=C/n1c(=S)oc2ccccc21	ATXN2 expr inh inconclusive, IL-1B inflam inh -106.0 (no result: S2 tox)
CC(C)C1Cc2c(sc3c2c(=O)n(Cc2ccccc2)c2nncn32)CO1 (centres undefined)	D3 antag -53
CC(C)C1C(=O)N(Cc2cn(CCC3OCCO3)nn2)CCS(=O)(=O)N1Cc1ccc(-c2ccc(Cl)cc2)cc1 (centres undefined)	D3 antag inconclusive, S2 tox inconclusive, ATXN2 expr inh 28µM, IL-1B inflam inh inconclusive
CCOC(=O)/C(C(N)=NCCO)=C(/O)c1ccccc1	D3 antag inconclusive, a7 integrin act 13µM
CCCCCCSc1cc(-c2nc3cc(C)ccn3c2NC2CCCCC2)ccc1OC	S2 tox inconclusive
C=CCn1c(Cc2ccccc2)nc2c(cnn2-c2ccccc2)c1=O	DRD3 agonist 39
O=C(CSc1nnc2c(n1)[nH]c1ccc(F)cc12)Nc1ccccc1F	a7 integrin act inconclusive
CCOc1ccc(CCNC(=O)C2CC(=O)N(c3ccccc3OCC)C2)cc1OCC (centres undefined)	none
Cc1cc(C(=O)CN2C(=O)c3ccccc3S2(=O)=O)c(C)n1C(C)C	ATXN2 expr inh 5µM
CCOCCOC(=O)c1[nH]c2c(c1C)C(=O)CC(c1cc(OC)c(OC)c(OC)c1)C2 (centres undefined)	none
CCOc1cccc(CNc2ccc(O)cc2)c1OCc1ccccc1Cl	D3 antag inconclusive, S2 tox 13µM!, ATXN2 expr inh 11µM!
CCOC(=O)CSC1=NC(=O)/C(=C/c2ccc(OC)cc2)S1	S2 tox 7.94µM, ATXN2 expr inh 7.08µM, IL-1B inflam inh -85.7
O=C1c2ccccc2C(=O)N1C1(C(=O)NC2(C(=O)O)CCCC2)CCCC1	none
COc1ccccc1N1CCN(Cc2ccc(OC)c(OC)c2OC)CC1	D3 antag -51 (no result: S2 tox, ATXN2 expr inh)
CCCCN(C(=O)Cc1ccc(S(=O)(=O)N2CCOCC2)s1)c1ccccc1	none
Cc1sc2nc(C(C)C)nc(SCC(=O)N3CCN(C(=O)c4ccco4)CC3)c2c1C	ATXN2 expr inh 32µM (no result: S2 tox)
C=CCn1c(C)cc(C(=O)CN2C(=O)c3ccccc3S2(=O)=O)c1C	ATXN2 expr inh inconclusive
CC(C)CCNC(=O)C1CCN(Cc2cccc(OCc3ccccc3)c2)CC1	IL-1B inflam inh -57
CCOCCCNC(=O)c1cc2c(-c3ccc(OC)c(OC)c3)nn(C)c2s1	S2 tox inconclusive (no result: D3 antag, IL-1B inflam inh, a7 integrin act)
